Test results: PubChem BioAssay AID1159580 (chemical genetic matrix, 2015)
Out of some 5,500 compounds screened, about 2,000 (36%) were called active. About 18% were inconclusive and are not listed. Rule as the data show it: active = normalized growth mostly below about 0.91 (no sharp cut-off); inconclusive = no clear call, values can overlap the other calls; inactive = mostly above about 0.92. The list shows a part of the results.

Assay: chemical genetic growth profiling, strain panel (AID 1159580);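 also: tested at 20 µM; growth read once vehicle control cultures reached saturation at 30 °C; 1 = growth at the plate median or of vehicle wells; lower values mean less growth of the strain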
Conditions: growth OD
[1] = S. cerevisiae deletion strains, locus YAL013W, strain DEP1, stronger effect = lower value
[2] = S. cerevisiae deletion strains, locus YBR229C, strain ROT2, stronger effect = lower value
[3] = S. cerevisiae deletion strains, locus YDL101C, strain DUN1, stronger effect = lower value
[4] = S. cerevisiae deletion strains, locus YDR150W, strain NUM1, stronger effect = lower value
[5] = S. cerevisiae deletion strains, locus YEL061C, strain CIN8, stronger effect = lower value
[6] = S. cerevisiae deletion strains, locus YGR078C, strain PAC10, stronger effect = lower value
[7] = S. cerevisiae deletion strains, locus YHR030C, strain SLT2, stronger effect = lower value
[8] = S. cerevisiae deletion strains, locus YHR087W, strain rtc3, stronger effect = lower value
[9] = S. cerevisiae deletion strains, locus YJR043C, strain POL32, stronger effect = lower value
[10] = S. cerevisiae deletion strains, locus YJR075W, strain HOC1, stronger effect = lower value
[11] = S. cerevisiae deletion strains, locus YLR039C, strain RIC1, stronger effect = lower value
[12] = S. cerevisiae deletion strains, locus YLR058C, strain SHM2 (second series), stronger effect = lower value
[13] = S. cerevisiae deletion strains, locus YLR085C, strain ARP6, stronger effect = lower value
[14] = S. cerevisiae deletion strains, locus YLR262C, strain YPT6, stronger effect = lower value
[15] = S. cerevisiae deletion strains, locus YML094W, strain GIM5, stronger effect = lower value
[16] = S. cerevisiae deletion strains, locus YMR219W, strain ESC1, stronger effect = lower value
[17] = S. cerevisiae deletion strains, locus YMR263W, strain SAP30, stronger effect = lower value
[18] = S. cerevisiae deletion strains, locus YNL153C, strain GIM3, stronger effect = lower value
[19] = S. cerevisiae deletion strains, locus YNL298W, strain CLA4 (second series), stronger effect = lower value
[20] = S. cerevisiae deletion strains, locus YNL322C, strain KRE1, stronger effect = lower value
[21] = S. cerevisiae deletion strains, locus YNR030W, strain Alg12, stronger effect = lower value
[22] = S. cerevisiae deletion strains, locus YPL055C, strain LGE1, stronger effect = lower value
[23] = S. cerevisiae deletion strains, locus YPL241C, strain CIN2, stronger effect = lower value
[24] = S. cerevisiae deletion strains, locus YPR135W, strain CTF4, stronger effect = lower value

Measured: normalized growth

CCCCCCCC1CC/C(=C\c2ccc(/C=C3\CCC(CCCCCCC)C3=O)cc2)C1=O (stereo not given)
inactive: [1] 1.01 | [2] 1.01 | [3] 0.985 | S. cerevisiae deletion strains, locus YDL134C, strain PPH21, stronger effect = lower value 1.01 | [4] 0.936 | [5] 0.999 | [6] 0.998 | [7] 1.07 | [8] 1.01 | S. cerevisiae deletion strains, locus YJL187C, strain SWE1, stronger effect = lower value 1.01 | [9] 1.01 | [10] 1.04 | [11] 1.05 | [12] 1.01 | [13] 1.02 | [14] 1.04 | [15] 0.979 | [16] 1 | [17] 1.01 | [18] 1 | [19] 1.04 | [20] 0.994 | [21] 1 | [22] 0.97 | [23] 0.978 | [24] 1.03

Nc1cc(-c2ccc(OC(F)(F)F)cc2)nn1-c1ccc(Cl)c(Cl)c1
inactive: S. cerevisiae deletion strains, locus YAR019C, strain CDC15, stronger effect = lower value 0.979 | S. cerevisiae deletion strains, locus YBL105C, strain PKC1, stronger effect = lower value 1.01 | S. cerevisiae deletion strains, locus YBR135W, strain CKS1, stronger effect = lower value 0.981 | S. cerevisiae deletion strains, locus YBR136W, strain MEC1, stronger effect = lower value 1.02 | S. cerevisiae deletion strains, locus YBR160W, strain CDC28, stronger effect = lower value 0.983 | S. cerevisiae deletion strains, locus YDL017W, strain CDC7, stronger effect = lower value 0.994 | S. cerevisiae deletion strains, locus YDL028C, strain MPS1, stronger effect = lower value 1.01 | [3] 1 | S. cerevisiae deletion strains, locus YDL108W, strain KIN28, stronger effect = lower value 1.01 | S. cerevisiae deletion strains, locus YDL132W, strain cdc53, stronger effect = lower value 0.971 | S. cerevisiae deletion strains, locus YDR052C, strain DBF4, stronger effect = lower value 0.985 | S. cerevisiae deletion strains, locus YDR054C, strain cdc34, stronger effect = lower value 0.904 | S. cerevisiae deletion strains, locus YDR226W, strain ADK1, stronger effect = lower value 0.983 | S. cerevisiae deletion strains, locus YFL009W, strain cdc4, stronger effect = lower value 1.01 | S. cerevisiae deletion strains, locus YFL029C, strain CAK1, stronger effect = lower value 0.969 | S. cerevisiae deletion strains, locus YFR003C, strain YPI1, stronger effect = lower value 1 | S. cerevisiae deletion strains, locus YFR028C, strain CDC14, stronger effect = lower value 1 | S. cerevisiae deletion strains, locus YHR205W, strain SCH9, stronger effect = lower value 0.635 | S. cerevisiae deletion strains, locus YIL147C, strain SLN1, stronger effect = lower value 1 | S. cerevisiae deletion strains, locus YJR016C, strain ILV3, stronger effect = lower value 1 | S. cerevisiae deletion strains, locus YJR066W, strain TOR1, stronger effect = lower value 0.669 | S. cerevisiae deletion strains, locus YKL193C, strain SDS22, stronger effect = lower value 0.982 | S. cerevisiae deletion strains, locus YLR403W, strain SFP1, stronger effect = lower value 0.676 | S. cerevisiae deletion strains, locus YMR001C, strain CDC5, stronger effect = lower value 0.999 | S. cerevisiae deletion strains, locus YMR277W, strain FCP1, stronger effect = lower value 0.993 | S. cerevisiae deletion strains, locus YNL006W, strain LST8, stronger effect = lower value 1 | S. cerevisiae deletion strains, locus YNL161W, strain CBK1, stronger effect = lower value 0.992 | S. cerevisiae deletion strains, locus YNL207W, strain RIO2, stronger effect = lower value 0.989 | S. cerevisiae deletion strains, locus YNL222W, strain SSU72, stronger effect = lower value 0.99 | S. cerevisiae deletion strains, locus YOL078W, strain AVO1, stronger effect = lower value 1 | S. cerevisiae deletion strains, locus YOR329C, strain SCD5, stronger effect = lower value 1.01 | S. cerevisiae deletion strains, locus YPL209C, strain IPL1, stronger effect = lower value 0.966 | S. cerevisiae deletion strains, locus YPR025C, strain CCL1, stronger effect = lower value 0.975 | S. cerevisiae deletion strains, strain TSCII, stronger effect = lower value 1.01
active: S. cerevisiae deletion strains, locus YDL214C, strain PRR2, stronger effect = lower value 0.565 | S. cerevisiae deletion strains, locus YDR477W, strain SNF1, stronger effect = lower value 0.487 | S. cerevisiae deletion strains, locus YER123W, strain YCK3, stronger effect = lower value 0.249 | S. cerevisiae deletion strains, locus YER133W, strain GLC7, stronger effect = lower value 0.577 | S. cerevisiae deletion strains, locus YFR019W, strain FAB1, stronger effect = lower value 0.574 | S. cerevisiae deletion strains, locus YGR040W, strain KSS1, stronger effect = lower value 0.488 | S. cerevisiae deletion strains, locus YGR052W, strain FMP48, stronger effect = lower value 0.446 | S. cerevisiae deletion strains, locus YGR092W, strain DBF2, stronger effect = lower value 0.388 | [7] 0.317 | S. cerevisiae deletion strains, locus YHR079C, strain IRE1, stronger effect = lower value 0.448 | S. cerevisiae deletion strains, locus YHR082C, strain KSP1, stronger effect = lower value 0.521 | S. cerevisiae deletion strains, locus YJL095W, strain BCK1, stronger effect = lower value 0.254 | S. cerevisiae deletion strains, locus YJL157C, strain FAR1, stronger effect = lower value 0.706 | S. cerevisiae deletion strains, locus YJR066W, strain TOR1 (second series), stronger effect = lower value 0.589 | S. cerevisiae deletion strains, locus YKL048C, strain ELM1, stronger effect = lower value 0.752 | S. cerevisiae deletion strains, locus YKL067W, strain YNK1, stronger effect = lower value 0.597 | S. cerevisiae deletion strains, locus YKL101W, strain HSL1, stronger effect = lower value 0.268 | S. cerevisiae deletion strains, locus YKL203C, strain TOR2, stronger effect = lower value 0.454 | S. cerevisiae deletion strains, locus YLR113W, strain HOG1, stronger effect = lower value 0.317 | S. cerevisiae deletion strains, locus YLR133W, strain CKI1, stronger effect = lower value 0.644 | S. cerevisiae deletion strains, locus YML070W, strain DAK1, stronger effect = lower value 0.439 | S. cerevisiae deletion strains, locus YMR205C, strain PFK2 (second series), stronger effect = lower value 0.605 | S. cerevisiae deletion strains, locus YNL020C, strain ARK1, stronger effect = lower value 0.53 | S. cerevisiae deletion strains, locus YNL183C, strain NPR1, stronger effect = lower value 0.378 | S. cerevisiae deletion strains, locus YNL307C, strain MCK1 (second series), stronger effect = lower value 0.335 | S. cerevisiae deletion strains, locus YOL136C, strain PFK27, stronger effect = lower value 0.672 | S. cerevisiae deletion strains, locus YOR061W, strain CKA2, stronger effect = lower value 0.355 | S. cerevisiae deletion strains, locus YOR119C, strain RIO1, stronger effect = lower value 0.528 | S. cerevisiae deletion strains, locus YOR231W, strain MKK1, stronger effect = lower value 0.349 | S. cerevisiae deletion strains, locus YPL031C, strain PHO85, stronger effect = lower value 0.29 | S. cerevisiae deletion strains, locus YPL153C, strain RAD53, stronger effect = lower value 0.193 | S. cerevisiae deletion strains, locus YPL204W, strain HRR25, stronger effect = lower value 0.285 | S. cerevisiae deletion strains, locus YPL256C, strain CLN2, stronger effect = lower value 0.604 | S. cerevisiae deletion strains, locus YPR106W, strain ISR1, stronger effect = lower value 0.643

Cc1ccc(-n2nc(-c3ccc(OC(F)(F)F)cc3)cc2NC(=O)Nc2ccc(OC(F)(F)F)cc2)cc1C
inactive: [1] 1 | [2] 1.02 | [3] 1.01 | [4] 1.02 | [5] 1.01 | [6] 1.04 | [7] 1.09 | [8] 1.01 | [9] 1.02 | [10] 1.03 | S. cerevisiae deletion strains, locus YKL190W, strain CNB1, stronger effect = lower value 1.02 | [11] 1.08 | [12] 1.02 | [13] 1.17 | [14] 1.05 | [15] 1.02 | [16] 1.02 | [17] 1.05 | [18] 0.996 | [19] 1.05 | [20] 1 | [21] 1.01 | [22] 1.06 | [23] 1.08 | [24] 0.996 | S. cerevisiae strains, strain wild type, stronger effect = lower value 1.02
